# Many of the other results were omitted from the sample, so hits are more common in it than they were.
# ROC1-CUL1 inh: blocks human RBX1-Cullin-1 di-ubiquitin formation. inhibition, % at 10 µM. in vitro K48 di-Ub FRET, acceptor:donor ratio, 45 min. 140,000 tested, 0.6% active; in the data active means inhibition above about 25%
# Target sequence (P62877 whole entry, looked up): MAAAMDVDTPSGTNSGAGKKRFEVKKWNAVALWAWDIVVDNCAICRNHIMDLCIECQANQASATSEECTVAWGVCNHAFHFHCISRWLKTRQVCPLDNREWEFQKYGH
# Target sequence (Q13616 whole entry, looked up): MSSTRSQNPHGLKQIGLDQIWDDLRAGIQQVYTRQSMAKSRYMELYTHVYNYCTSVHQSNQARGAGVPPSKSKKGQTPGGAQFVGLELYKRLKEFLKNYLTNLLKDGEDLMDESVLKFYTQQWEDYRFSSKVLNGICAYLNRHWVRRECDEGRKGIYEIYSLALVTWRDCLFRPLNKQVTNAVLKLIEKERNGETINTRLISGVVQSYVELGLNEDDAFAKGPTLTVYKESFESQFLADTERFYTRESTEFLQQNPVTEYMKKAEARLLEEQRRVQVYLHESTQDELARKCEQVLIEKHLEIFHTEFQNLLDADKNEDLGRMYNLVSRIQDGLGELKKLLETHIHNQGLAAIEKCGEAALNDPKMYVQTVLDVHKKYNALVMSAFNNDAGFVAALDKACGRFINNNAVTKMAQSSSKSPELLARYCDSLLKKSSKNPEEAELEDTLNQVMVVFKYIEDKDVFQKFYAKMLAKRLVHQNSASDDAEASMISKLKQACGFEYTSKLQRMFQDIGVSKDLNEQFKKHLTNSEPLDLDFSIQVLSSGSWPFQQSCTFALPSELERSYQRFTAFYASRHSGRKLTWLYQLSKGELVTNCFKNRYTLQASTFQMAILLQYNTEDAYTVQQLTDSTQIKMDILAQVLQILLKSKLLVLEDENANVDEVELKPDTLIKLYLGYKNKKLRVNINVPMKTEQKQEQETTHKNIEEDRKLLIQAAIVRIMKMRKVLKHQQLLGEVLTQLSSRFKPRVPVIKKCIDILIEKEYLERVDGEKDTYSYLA
# An asterisk follows results filed as active.
SMILES,ROC1-CUL1 inh
N#Cc1c(OCC(=O)c2ccc(Br)cc2)nc2c(c1-c1cccnc1)CCc1ccccc1-2,11.3
CCCCN1C(=O)/C(=C/c2ccc3c(c2)OCO3)C(=O)N(Cc2ccco2)C1=S,101.4*
Cc1cc(C=C2C(=O)c3ccccc3C2=O)ccc1N1CCCC1,11.4
Cc1cc(C)cc(-n2c(C)c(C)n3c4c(=O)n(C)c(=O)n(C)c4nc23)c1,4.1
Cc1c(/C=C2\C(=N)N3N=C(C(F)(F)F)SC3=NC2=O)c2ccccc2n1Cc1ccc(F)cc1,4.5
Cc1[nH]n(-c2ccc(F)cc2)c(=O)c1C(c1ccc(O)cc1)c1c(C)[nH]n(-c2ccc(F)cc2)c1=O,11.3
O=C1C(Cl)=C(N2CCN(S(=O)(=O)c3ccc(Cl)cc3)CC2)C(=O)c2ccccc21,0.7
O=C1NN(c2ccc(Cl)cc2)C(=O)/C1=C/c1ccc(O)cc1O,-4.3
COC(=O)c1ccc(C(=O)Nc2ccc(-c3nc4cc(NC(=O)c5ccc(C(=O)OC)cc5)ccc4o3)cc2)cc1,12.7
O=C(O)c1ccc2c(c1)C1C=CCC1C(c1cccc3ccccc13)N2 (stereo unspecified),95.4*
CS(=O)(=O)c1ccccc1C(=O)O,4.1
C=CCn1c(SCC(=O)Nc2cccc(C(C)=O)c2)nc2sc3c(c2c1=O)CCC3,-8.7
O=C1NCCN1CCNCc1cn[nH]c1-c1ccc(-c2ccccc2)cc1,2.9
O=C(CSc1nnc(-c2ccncc2)n1-c1cccc(C(F)(F)F)c1)NC(=O)Nc1ccccc1,-2.6
O=C1NC(=O)C(=Cc2cc(Br)c(I)o2)C(=O)N1,79.7*
COc1cccc(/C=C2\SC(=Nc3ccc(C)c(Cl)c3)NC2=O)c1OCC(=O)O,97.0*
Cc1ccc(OCc2nn3c(-c4ccncc4)nnc3s2)cc1,3.1
Cc1cccc(NS(=O)(=O)c2ccc3c(c2)[C@H]2C=CC[C@H]2[C@@H](c2ccc(C(C)(C)C)cc2)N3)c1,-1.5
CCc1ccc(C)c(OC(=O)c2ccc(C)cc2)c1,-7.3
COc1ccc(Br)cc1C(=O)Nc1cccc2cccnc12,1.9
O=C(O)c1ccc(N2C(=O)/C(=C/c3ccc4c(c3)OCO4)SC2=S)cc1,26.1*
COc1cc(C(=O)NC2CCCN(CCc3ccccc3)C2)cc(OC)c1OC (stereo unspecified),7.8
Cc1cc(Oc2cccc(C#N)c2C#N)ccc1Cl,5.7
CCOC(=O)Nc1ccc(Br)cc1F,3.4
CC(Cc1cc(C(=O)N2CCC(O)(c3cccc(C(F)(F)F)c3)CC2)on1)c1ccccc1 (stereo unspecified),10.4
SMILES,ROC1-CUL1 inh
Cc1cccc(C(=O)Nc2ccc3c(c2)C(=O)c2ccccc2C3=O)c1,6.5
CCN1C(=O)/C(=C/c2ccc(-c3ccc(Cl)c(C(=O)O)c3)o2)C(=O)NC1=S,87.1*
Cc1sc(NC(=O)C(C)C)nc1-c1ccccc1,17.6
O=C1c2ccccc2C(=O)c2c1cc1c3c(cccc23)C(=O)OC1=O,4.6
CCCCN1C(=O)C(=Cc2cccs2)C(=O)N(CCCC)C1=S,4.0
Cc1nc2c(=O)n(C)c(=O)n(C)c2nc1Cl,71.5*
O=C1Nc2ccccc2C(=O)C1N1CCOCC1 (stereo unspecified),0.4
CCS(=O)(=O)Nc1ccc(C(=O)NCC(C)C)cc1,8.5
O=C1NN(c2ccc(Cl)cc2)C(=O)/C1=C/c1ccc2c(c1)OCO2,7.7
O=C1NC(=S)N(c2cccc(F)c2)C(=O)/C1=C/c1cccn1-c1cccc(C(F)(F)F)c1,6.8
Cn1nc(C(=O)N2CCN(c3ccc(Cl)cc3)CC2)c2c1-c1ccccc1SC2,0.9
CC1=NOC(=O)/C1=C\c1ccc(N(C)C)cc1,0.8
COc1ccc(-c2nn(-c3ccccc3)cc2C2Nc3ccc(C)cc3-c3cc(C)nn32)cc1 (stereo unspecified),-11.0
O=C(O)CSc1nnc2c(n1)OC(c1ccc(Cl)cc1)Nc1ccccc1-2 (stereo unspecified),-5.8
CCN=C1CC=C(Br)C=C(C(=O)/C=C/c2ccc(Cl)cc2)C1=O,17.1
Cn1cc(-c2ccnc(NCc3cccc(Cl)c3F)n2)cn1,-9.5
COc1ccc(NC(=O)c2sc(C)nc2C)c(OC)c1,0.8
CN1CC=C2C(C#N)C(=N)C(C#N)(C#N)C(c3ccco3)C2C1 (stereo unspecified),-4.2
CC(C)c1ccc2c(c1)[C@@H]1C=CC[C@@H]1[C@H](c1ccc(S(=O)(=O)N3CCOCC3)cc1)N2,31.2*
O=C(NNc1nc(-c2ccc(Br)cc2)cs1)c1ccc(Cl)cc1,3.8
CC1=C(C#N)c2nc(N)c(C#N)c(C)c2/C1=C\c1ccc(F)cc1,-5.5
CN=C1CC=C(Br)C=C(C(=O)/C=C/c2ccc(Cl)cc2Cl)C1=O,4.1
O=C1NN(c2cccc(Cl)c2)C(=O)/C1=C\c1ccc(-c2ccc(Br)cc2C(=O)O)o1,80.4*
Cc1ccc2nc(-c3ccc(NC(=O)c4ccc([N+](=O)[O-])cc4Cl)cc3)sc2c1,-3.1
COc1cc(CNc2ccccc2C)cc(Cl)c1OCc1cccc(F)c1,2.1
SMILES,ROC1-CUL1 inh
O=C1NN(c2cccc(Cl)c2)C(=O)/C1=C\c1ccc(F)cc1,83.5*
CCc1ccc(N2C(=O)/C(=C/c3cccn3C(C)(C)C)C(=O)NC2=S)cc1,0.8
O=S(=O)(CNC(=S)c1ccccc1)c1ccccc1,35.4*
CCOc1ccc(-c2cc(C(=O)N3N=C(C(F)F)CC3(O)C(F)F)c3ccccc3n2)cc1 (stereo unspecified),0.4
Cc1cccc(C)c1NS(=O)(=O)c1ccc2c(c1)[C@H]1C=CC[C@H]1[C@@H](c1ccc(Cl)cc1)N2,7.8
O=C1NC(=S)NC(=O)C1=Cc1cc(Cl)ccc1OCc1ccc(C(=O)O)cc1,12.3
COC(=O)[C@@H]1C(c2ccccc2)N=C(c2ccccc2)[C@H]1C (stereo partly specified),3.4
O=C(O)CSC1=C(SCC(=O)O)C(=O)C(SCC(=O)O)=C(SCC(=O)O)C1=O,102.4*
COC(=O)c1cc(-c2ccc(/C=C3/C(=O)NN(c4cccc(Br)c4)C3=O)o2)ccc1Cl,4.8
c1csc(CN2CCC(n3cc(C4CC4)nn3)CC2)c1,2.1
Cc1ccc(-c2nn3c(-c4cccs4)c(C#N)cnc3c2Br)cc1,-0.4
N=C1/C(=C/c2ccc(-c3ccc(F)cc3)o2)C(=O)N=C2SC(C(F)(F)F)=NN12,93.2*
COc1ccccc1C(=O)NCCC(C)C,-2.1
CN1C(=N)C(C(c2ccccc2)C2C(=N)N(C)C(=O)N(C)C2=O)C(=O)N(C)C1=O (stereo unspecified),9.7
O=C1CSC2(C(=O)Nc3ccccc32)N1c1ccc(Br)cc1 (stereo unspecified),0.4
CC1CCC/C(=N\Nc2ccccc2[N+](=O)[O-])C1 (stereo unspecified),2.2
CCOc1ccc(N2C(=O)/C(=C/c3cccn3-c3cccc(C(=O)O)c3)C(=O)NC2=S)cc1,18.8
O=C(O)c1cccc(-c2ccc(-c3nc4sc5c(c4c(=O)[nH]3)CCCC5)o2)c1,97.4*
CCOC(=O)c1c(-c2ccc(C)cc2)csc1NC(=O)CSc1nc2ccccc2c(=O)n1-c1ccccc1,-1.6
CCOc1cc(CNCc2cccs2)cc(Br)c1OC,-8.3
Cc1ccc(SC2=C(N3CCOCC3)C(=O)N(c3cc(C)cc(C)c3)C2=O)cc1,-4.2
CC(=O)c1cccc(NC(=O)/C=C/c2ccc(Br)cc2)c1,5.1
CC1=NN(c2ccc(S(N)(=O)=O)cc2)C(=O)/C1=C\c1ccc(N(C)C)c(Br)c1,68.0*
Cc1cc(/C=C2\SC(=Nc3ccc(F)cc3)NC2=O)c(C)n1-c1ccc(S(N)(=O)=O)cc1,-4.7
CSc1nc2ncc(C(O)C(O)CO)nc2c(=O)[nH]1 (stereo unspecified),10.3
SMILES,ROC1-CUL1 inh
O=C(Nc1cc2nc3ccccc3nc2cc1NC(=O)c1cccc([N+](=O)[O-])c1)c1cccc([N+](=O)[O-])c1,0.2
CCCC(C)NC(=O)c1ccc(CN2CCCCC2)cc1 (stereo unspecified),4.2
O=C1NC(=S)N(c2ccc(Br)cc2)C(=O)/C1=C/c1ccc(Sc2nc3ccccc3[nH]2)o1,107.6*
FC(F)(F)Oc1ccc2c(c1)C1C=CCC1C(c1ccc(Cl)cc1Cl)N2 (stereo unspecified),-4.0
O=C(Nc1ccc(N2CCN(Cc3ccccc3)CC2)cc1)c1ccc(Br)o1,3.2
Cc1nn(C)c2[nH]c(=O)cc(C(F)(F)F)c12,10.8
CC1=NN(c2ccc(F)cc2)C(=O)/C1=C/c1ccc2c(c1)n(C)c(=O)n2C,-0.5
CCCCOc1ccc(/C=C2\SC(=O)NC2=O)cc1OCC,1.9
O=C1NN(c2ccc(Br)cc2)C(=O)/C1=C\c1ccc(F)cc1,86.3*
COc1cc(NC(=S)N2CCN(c3ccc(F)cc3)CC2)c(OC)cc1Cl,-1.3

# Compound activity from PubChem BioAssay.
